The target in test [1] is Calcium and integrin-binding protein 1 (Homo sapiens) (UniProt Q99828). Briefly: Primary qHTS for Identification of Calcium Integrin Binding Protein 1 (CIB1) Competitor (AID 1508620).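 Also: GST tagged CIB1 binding a fluorescein labelled alphaIIb integrin peptide tracer; top concentration of the series differs between compounds.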 The gist of the method:
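CIB1-GST (1 uM final) and compound incubated 15 min at room temperature before adding FITC-alphaIIb peptide tracer (100 nM final). Competition for binding read by fluorescence polarization (ex 480, em 540) after another 15 min at room temperature.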
A general note: In qHTS, concentration-response curves come from the screen itself.

Test [2] has as its target Cytochrome P450 1A2 (Homo sapiens) (UniProt P05177). Briefly: p450-cyp1a2 (AID 410; calls by dose curve; also: potency is read from the fitted curve at half-maximal effect). Put shortly: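 20nM CYP1A2, 100uM Luciferin-ME (=Km), 100mM KPO4; cpd 10 min RT; +NADPH regen, 60 min RT; stop/detect 20 min; luminescence. Normalized to furafylline 57 uM = full inhibition.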
Test [3] concerns the target Mitogen-activated protein kinase 10 (Mus musculus) (UniProt Q61831). The experiment in a line: JNK3 AlphaScreen Assay (AID 530; active = well fitted curve in either direction with a large enough effect, not every such curve was filed as active;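 also: kinase came from lysate of stimulated human HepG2 cells; signal reports phosphorylation of biotinylated GST-cJun 1-79 at Ser73 with 10 µM ATP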). The gist of the method: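 Kinase buffer: 20 mM Tris-HCl pH 7.6, 10 mM MgCl2, 1 mM DTT, 0.1 mM Na3VO4, 0.01% Tween-20; ATP 10 uM. Substrate biotin-GST-cJun(1-79), enzyme from activated HepG2 lysates. Detection by Ser73 phospho-antibody AlphaScreen.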
For orientation: Alpha assays give light when donor and acceptor beads are brought close together.

For test [4], the target named is Cytochrome P450 3A4 (Homo sapiens) (UniProt P08684). The experiment in a line: qHTS Assay for Activators of Cytochrome P450 3A4 (AID 885). Also: nearly all actives have a fitted effect of over 65% in size. Put shortly:
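Human CYP3A4 dealkylates Luciferin-PPXE to luciferin, which luciferase detection converts to light. Substrate was at its KM (25uM), buffer 200mM KPO4, reaction 60 min at RT.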

Test [5] in a line: Confirmation and Secondary Assay for Modulators of Hemoglobin Beta Chain Splicing at IVS2 654 locus (AID 910).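 Also: HeLa cells stably carrying EGFP split by mutant beta-globin IVS2-654 intron; per-well total GFP intensity by laser scanning cytometry after 2-day treatment.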 Put shortly: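 Readout: per-well total peak green fluorescence (488 nm ex, 500–520 nm em) from objects 5–250 µm, reflecting correct splicing of an EGFP-654 reporter. Compounds were applied for 2 days at 37 °C to overnight-plated HeLa EGFP-654 cells; controls were DMSO and 500 nM IVS2-654 PNA.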

Test [6] is described as follows: Confirmation and Secondary Assay for Modulators of Hemoglobin Beta Chain Splicing at IVS2 705 locus (AID 930).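 Also: HeLa cells stably expressing the EGFP-705 splicing reporter; GFP fluorescence per well restored by corrected splicing of the IVS2-705 intron in EGFP.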 Put shortly:
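Per-well GFP, captured at 1 x 8 µm resolution with 488 nm excitation, served as the read-out for HeLa EGFP-705 cells incubated 2 days with test compound versus DMSO.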

Test [7] can be described thus: qHTS Assay for Lipid Storage Modulators (AID 1519; calls by dose curve). The following applies: Drosophila S3 cells, BODIPY lipid droplet/cell ratio, laser cytometry, cells loaded with oleic acid. Put shortly: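 Cells seeded at 5,000 per well were treated with compounds over a concentration series and loaded with oleic acid (400 uM, as added). Lipid droplet fluorescence (488 nm excitation, 500-530 nm channel) was read by laser-scanning cytometry and normalized to 20 uM Triacsin C.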

Test [8] addresses Ubiquitin carboxyl-terminal hydrolase 1 (Homo sapiens) (UniProt O94782). Briefly: Inhibitors of USP1/UAF1: Pilot qHTS (AID 504865).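 Also: rhodamine fluorescence freed from ubiquitin-rhodamine substrate followed over time; top concentration of the series differs between compounds; nearly all actives have a fitted effect of over 35% in size.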 Put shortly: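 Enzyme-free wells gave the negative control, while test wells held 1nM USP1/UAF1 preincubated with compound for 15 min at room temperature. Ub-Rho at 150nM final started the reaction, and fluorescence at 480/540 nm was recorded kinetically.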

The nature of test [9]: Primary qHTS for small molecule stabilizers of the endoplasmic reticulum resident proteome: Secreted ER Calcium Modulated Protein (SERCaMP) assay (AID 1508630). Put shortly: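 The SH-SY5Y reporter protocol was run at 3 concentrations up to 38.3 uM (primary) or 11 concentrations (follow-up): 16 h compound, 100 nM thapsigargin for 4 h, then extracellular luciferase luminescence.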

Each structure is given as a SMILES string. Results filed as inconclusive are left out. Entries that show only a call come without a potency. The source made the active and inactive calls. Unless noted, calls follow the shape of the dose curve; as a rule, active = well fitted curve in the direction sought with a large enough effect; inconclusive = small, poorly fitted or top-dose-only effect, or another doubt; inactive = no such curve, though single readings can be large; an effect the other way counts as inactive or inconclusive.

Chain of Calcium and integrin-binding protein 1 (Homo sapiens) (Q99828 whole entry, looked up): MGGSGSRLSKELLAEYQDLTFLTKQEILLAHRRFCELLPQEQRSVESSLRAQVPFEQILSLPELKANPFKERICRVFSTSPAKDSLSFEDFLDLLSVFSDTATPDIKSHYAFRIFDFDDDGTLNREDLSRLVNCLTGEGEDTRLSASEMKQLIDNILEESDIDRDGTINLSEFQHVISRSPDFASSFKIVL
Chain of Cytochrome P450 3A4 (Homo sapiens) (P08684 whole entry, looked up): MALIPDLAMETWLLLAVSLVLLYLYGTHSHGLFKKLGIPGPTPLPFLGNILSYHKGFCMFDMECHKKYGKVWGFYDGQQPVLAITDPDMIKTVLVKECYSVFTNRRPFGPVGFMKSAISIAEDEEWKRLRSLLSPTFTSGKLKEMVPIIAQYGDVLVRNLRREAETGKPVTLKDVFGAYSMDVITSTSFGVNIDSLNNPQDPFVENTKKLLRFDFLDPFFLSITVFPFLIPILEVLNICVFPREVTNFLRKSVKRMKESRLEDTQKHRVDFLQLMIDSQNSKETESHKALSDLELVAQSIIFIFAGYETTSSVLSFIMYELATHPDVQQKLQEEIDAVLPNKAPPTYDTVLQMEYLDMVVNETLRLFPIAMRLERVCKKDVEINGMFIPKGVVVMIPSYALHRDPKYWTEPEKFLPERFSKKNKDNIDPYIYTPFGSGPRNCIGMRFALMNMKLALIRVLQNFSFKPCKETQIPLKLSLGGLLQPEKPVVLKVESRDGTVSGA
Chain of Ubiquitin carboxyl-terminal hydrolase 1 (Homo sapiens) (O94782 whole entry, looked up): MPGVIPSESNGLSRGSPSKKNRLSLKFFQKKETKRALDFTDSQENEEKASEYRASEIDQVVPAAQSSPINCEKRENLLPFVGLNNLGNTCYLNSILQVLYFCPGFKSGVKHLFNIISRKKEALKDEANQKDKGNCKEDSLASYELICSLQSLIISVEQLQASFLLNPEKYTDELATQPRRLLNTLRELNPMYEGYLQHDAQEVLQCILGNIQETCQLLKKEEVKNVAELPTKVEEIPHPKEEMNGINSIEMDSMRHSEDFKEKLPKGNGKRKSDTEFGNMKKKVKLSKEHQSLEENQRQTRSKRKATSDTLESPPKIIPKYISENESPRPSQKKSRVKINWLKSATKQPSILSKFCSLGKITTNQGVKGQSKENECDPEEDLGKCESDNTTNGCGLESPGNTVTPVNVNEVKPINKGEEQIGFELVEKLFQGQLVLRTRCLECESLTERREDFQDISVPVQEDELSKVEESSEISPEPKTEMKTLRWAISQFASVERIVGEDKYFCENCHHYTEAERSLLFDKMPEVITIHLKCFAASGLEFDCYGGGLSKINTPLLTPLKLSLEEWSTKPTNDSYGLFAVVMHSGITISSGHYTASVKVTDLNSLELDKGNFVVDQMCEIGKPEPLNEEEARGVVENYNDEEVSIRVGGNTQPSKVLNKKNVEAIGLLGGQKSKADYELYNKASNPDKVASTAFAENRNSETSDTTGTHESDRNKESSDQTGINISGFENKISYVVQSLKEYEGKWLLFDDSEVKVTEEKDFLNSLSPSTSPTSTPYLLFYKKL
Chain of Cytochrome P450 1A2 (Homo sapiens) (P05177 whole entry, looked up): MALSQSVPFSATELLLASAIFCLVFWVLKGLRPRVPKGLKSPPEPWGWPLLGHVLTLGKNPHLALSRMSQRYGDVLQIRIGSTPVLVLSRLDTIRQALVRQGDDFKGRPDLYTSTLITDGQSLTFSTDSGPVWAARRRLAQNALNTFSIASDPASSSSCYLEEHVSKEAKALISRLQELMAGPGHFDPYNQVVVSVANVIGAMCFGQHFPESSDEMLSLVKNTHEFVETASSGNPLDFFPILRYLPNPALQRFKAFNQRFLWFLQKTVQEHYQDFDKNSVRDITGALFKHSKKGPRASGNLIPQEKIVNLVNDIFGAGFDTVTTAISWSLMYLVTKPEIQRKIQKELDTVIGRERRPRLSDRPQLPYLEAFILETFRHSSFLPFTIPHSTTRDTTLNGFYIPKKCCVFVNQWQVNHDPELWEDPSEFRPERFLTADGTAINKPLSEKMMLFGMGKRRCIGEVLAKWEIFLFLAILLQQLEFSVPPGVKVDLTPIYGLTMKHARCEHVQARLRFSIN

`O=C(Nc1ncc(Cc2ccc(C(F)(F)F)cc2)s1)c1ccc(-c2ccc([N+](=O)[O-])cc2)o1`: in test [1], the Potency result is “inactive”.

With `C[C@@H](O)c1ccc(-c2ccc3ncnc(NCc4cccs4)c3c2)o1`, the Potency result in test [1] is “inactive”.

For `Cn1c2cc(Br)sc2c2cnn(Cc3ccc(F)cc3F)c(=O)c21`, the Potency result in [1] was “inactive”.

Regarding `COc1ccc2cc3cc(C(=O)Nc4ccc(F)cc4)sc3nc2c1`, the Potency result in test [1] is “inactive”.

Turning to `CN(C)c1cccc(-c2cnc(N3CCC(C(N)=O)CC3)s2)c1`, the Potency result in test [1] is “inactive”.

`O=[S+]([O-])(NCC#CCSc1nnc(-c2cccc3ccccc23)o1)c1ccc(F)cc1`: the Potency result in test [1] was “inactive”.

For the compound `CCNC(=O)c1ccc(-c2ccc3ncnc(NCC(C)(C)C)c3c2)o1`, the Potency result in [1] is “inactive”.

Turning to `O=C(Nc1ccc(Cl)c(Cl)c1)Nc1nnc(Br)s1`, the Potency result in test [1] is “inactive”.

In the case of `Cc1c(C(=O)O)[nH]c2c1C(=O)CCC2`, in test [1], the Potency entry is “inactive”.

As to `COc1cc(-c2csc(N3CCC(C(N)=O)CC3)n2)cc(OC)c1OC`, the Potency result in test [1] is “inactive”.

Regarding `N#Cc1cccnc1SC1=NS(=O)(=O)c2ccccc21`, in test [1], the Potency result was “inactive”.

With `Cc1ccc(-c2ccnn(CC(=O)N(C)C(C)c3ccco3)c2=O)cc1` (stereo unspecified), the Potency entry in test [1] is “inactive”.

In the case of `CCOc1ccc(C(C)CNC(=O)c2cc3sccc3n2Cc2ccccc2)cc1OCC` (stereo unspecified), the Potency result in test [1] was “inactive”.

As for `N#Cc1nc(Nc2ccc(F)cc2)nc(NC2CCCC2)n1`, the Potency result in test [1] is “inactive”.

On to `Cc1cccc2oc(NC3=NC(c4[nH]ncc4Cl)C4=C(CCCC4=O)N3)nc12` (stereo unspecified), for which the Potency entry in test [1] was “inactive”.

Regarding `COc1cccc(CCN2C(=O)c3ccccc3NC2c2ccc(OC)c(COc3c(C)cc(NC(C)=O)cc3C)c2)c1` (stereo unspecified), in test [1], the Potency result was “inactive”.

`Cc1ccc(N[S+](=O)([O-])c2cc3c(cc2Cl)CCC(=O)N3)cc1Br`: in test [1], the Potency result was “inactive”.

As for `COc1ccc(C2Nc3ccccc3C(=O)N2Cc2cccnc2)cc1COc1c(C)cccc1C` (stereo unspecified), in test [1], the Potency entry was “inactive”.

`CN(CC1CCCO1)c1ncnc2ccc(-c3ccc4c(c3)OCO4)cc12` (stereo unspecified): the Potency entry in test [1] is “inactive”.

Regarding `COc1ccc(-n2c(C)c(C(C)=O)c3ccccc32)cc1`, the Potency entry in test [1] was “inactive”.

As for `COc1ccc(N2Cc3cccc(C(=O)O)c3C2=O)c(OC)c1`, the Potency result in test [1] is “inactive”.

On to `COc1cccc(NC(=S)N2CCN(c3cc(C(F)(F)F)cc(C(F)(F)F)c3)CC2)n1`, for which the Potency entry in test [1] is “inactive”.

Consider `Cc1cc(C)nc(NC(=S)N2CCN(c3ccc(C(F)(F)F)cc3C(F)(F)F)CC2)c1`, for which, in test [1], the Potency result is “inactive”.

Take `CN1CCN(c2cccc(Nc3nn4c(=O)c5ccccc5nc4s3)c2)CC1`: in test [1], the Potency result was “inactive”.

As for `COc1cccc(C2c3c(ncn(-c4ccccc4C#N)c3=N)Oc3ccc4ccccc4c32)c1` (stereo unspecified), the Potency entry in test [1] was “inactive”.

`Cc1nc(C(C)N(C)c2ncnc3ccc(-c4ccc5c(c4)OCO5)cc23)cs1` (stereo unspecified): in test [1], the Potency result is “inactive”.

Regarding `CCCCN(C)C(=O)Cn1nc(-c2ccc(C(C)=O)cc2)ccc1=O`, the Potency result in test [1] was “inactive”.

Take `Cc1cc(C)nc(NC(=S)N2CCN(c3ccccc3C#N)CC2)c1`: in test [1], the Potency entry was “inactive”.

With `O=C(Nc1ccc(N2CCOCC2)c(F)c1)Nc1nnc(-c2ccncc2)s1`, the Potency result in test [1] is “inactive”.

As for `CN1CCCC1CCNc1ncnc2ccc(-c3ccc4c(c3)OCO4)cc12` (stereo unspecified), in [1], the Potency result was “inactive”.

Turning to `Cc1ccc(OCCn2c(CCNC(=O)c3ccccc3)nc3ccccc32)cc1`, the Potency entry in test [1] was “inactive”.

Turning to `Cc1cc(C)nc(NC(=S)N2CCN(c3cncc4ccccc34)CC2)c1`, the Potency result in test [1] is “inactive”.

Regarding `O=C1CCc2cc(S(=O)(=O)Nc3ccc4c(c3)OCCO4)ccc2N1`, the Potency entry in test [1] was “inactive”.

`Cc1cc2c(s1)c1cnn(Cc3ccc(Br)cc3)c(=O)c1n2C`: the Potency result in test [1] was “inactive”.

On to `O=C1CCCC2=C1C(c1[nH]ncc1Cl)N=C(Nc1ccccc1)N2` (stereo unspecified), for which the Potency entry in test [1] was “inactive”.

`Cc1cc2c(s1)c1cnn(Cc3ccc(Cl)c(Cl)c3)c(=O)c1n2C`: in [1], the Potency entry is “inactive”.

As to `Cc1cccc(-c2ccc3ncnc(NCc4cccc(F)c4)c3c2)c1`, in [1], the Potency entry was “inactive”.

As for `Cc1ccc(NS(=O)(=O)c2cccc(Cl)c2)cc1C`, in [1], the Potency result is “inactive”.

On to `Cc1cc(NC(=O)c2ccc([S+](=O)([O-])NCc3ccc(Cl)c(Cl)c3)cc2)no1`, for which the Potency result in test [1] is “inactive”.

Consider `CC(=O)NCc1cc(Cl)c2cccnc2c1O`, for which the Potency entry in [1] is “inactive”.

`Cc1ccc(OCCn2c(CCNC(=O)c3cccc4ccccc34)nc3ccccc32)cc1`: the Potency entry in [1] was “inactive”.

For the compound `c1ccc(CNc2ccc(N3CCOCC3)cc2)cc1`, in [1], the Potency entry was “inactive”.

Turning to `Cc1ccc(-c2ccc(=O)n(CC(=O)NCCCc3ccccc3)n2)cc1`, the Potency entry in [1] was “inactive”.

With `Cc1cc(-c2nnc3n2CCCCC3)c(C)n1-c1ccncc1`, the Potency entry in [1] was “inactive”.

On to `COc1ccc(OC)c(-c2nnc3n2N=C(c2c(OC)cccc2OC)CS3)c1`, for which, in [1], the Potency result is “inactive”.

With `Cc1cccc(CNc2ncnc3ccc(-c4cccnc4)cc23)c1`, in test [2], the Potency was 316 nM (active). For the same compound, the result in test [3], in test [5] and in test [6] was inactive. For the same compound, the Potency entry in test [4], in test [8], in [1] and in [9] was “inactive” in each case. In addition, in [7] (at 57.5 µM (top of the series)), the activity change, negative = inhibition is 2.99% (inactive). In addition, the figures for the max response in [7] (measured here: cell count channel max response) and in [7] (measured here: lipid channel max response) were -7.82% and -4.88%, respectively.

The record behind these values is PubChem BioAssay (NCATS).
